This passage reports Potency results from PubChem BioAssay (NCATS).

Values without a mark were called inactive. Active and inactive are the calls of the source. The rule behind the calls is not given here.

For the experiment, the system named is HIV-1 nucleocapsid protein NCp7 (binding to TG oligonucleotide). The experiment can be described thus: HIV Nucleocapsid (AID 346).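 Note: potency is for inhibitors that block NC binding and lower polarization.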 The conditions noted are these: HIV-1 NC / fluorescein-TGTGTGTG probe, fluorescence polarization. The method in brief:
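NCp7 100 nM + fluorescein TG4xF 10 nM; Hepes pH 7.5/250mM NaCl/1uM ZnCl2/0.004% PEG 20000; 1 hr RT; FP, 45 s exposure; oligo-only wells as negative control.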
(In general: Fluorescence polarisation rises when a labelled molecule tumbles more slowly, as on binding a larger partner.)
Potency is the fitted concentration of half-maximal effect.

Turning to `O=c1c(CCc2ccccc2)nc2cncnc2n1-c1ccccc1`, the Potency was over 20 µM.
In the case of `COc1ccc(NC(=O)N2CC[C@@]3(CCCN(C(=O)c4csnn4)C3)C2)cc1`, the Potency was over 20 µM.
`COc1cccc(Nc2ncc3nc(-c4ccccc4)c(=O)n(C[C@H]4CCCO4)c3n2)c1`: the Potency is over 20 µM.
With `O=c1c(-c2ccccc2)nc2cnc(N3CCOCC3)nc2n1Cc1ccc(F)cc1`, the Potency was over 20 µM.
As to `COc1ccccc1CNc1cc(-c2ccccc2C(F)(F)F)ncn1`, the Potency is over 20 µM.
With `Clc1ccccc1-c1cncnc1NCCN1CCOCC1`, the Potency is over 20 µM.
On to `COCC(=O)N1CCC2(CC1)CCN(C(=O)NC(C)C)CC2`, for which the Potency is over 20 µM.
Consider `Cc1ccccc1-c1cncnc1Nc1ccccc1`, for which the Potency is over 20 µM.
As to `COCCn1c(=O)c(-c2cccc(C#N)c2)nc2cnc(N3CCN(C)CC3)nc21`, the Potency is over 20 µM.
Turning to `O=C(c1ccncc1)N1CCC2(CCCN(Cc3nccs3)C2)CC1`, the Potency is over 20 µM.
With `Cc1cnc(CNc2cc(-c3ccccc3C(F)(F)F)ncn2)cn1` the figure was over 20 µM; with `COc1ccc(Oc2ncc3ncc(=O)n(Cc4cccc(OC)c4)c3n2)cc1`, over 20 µM.
For `COc1ccc2[nH]cc(CCNc3ncncc3-c3ccccc3C(F)(F)F)c2c1`, the Potency is over 20 µM.
`Cn1c(=O)c(CCc2ccccc2)nc2cnc(N3CCOCC3)nc21`: the Potency is over 20 µM.
On to `O=c1cnc2cnc(Nc3ccccc3)nc2n1CCc1ccccc1`, for which the Potency was over 20 µM.
Consider `COc1cccc(-c2ccc3ncnc(NCc4ccccc4OC)c3c2)c1`, for which the Potency is over 20 µM.
Take `N#CCCn1c(=O)c(-c2cc(F)cc(F)c2)nc2cnc(Oc3ccccc3)nc21`: the Potency was over 20 µM.
To `COc1cccc(-c2cncnc2NCCc2cnc[nH]2)c1` belongs over 20 µM.
`Cc1cccc(CNc2cc(-c3cccc(C#N)c3)ncn2)c1`: the Potency was over 20 µM.
`CN1CCN(c2ncc3nc(-c4cn(C)c5ccccc45)c(=O)n(Cc4cccs4)c3n2)CC1`: the Potency is over 20 µM.
In the case of `COc1ccc(-c2nc3cnc(Nc4ccccc4)nc3n(CCC#N)c2=O)cc1`, the Potency is 2.04 µM (active).
Regarding `c1ccc2c(NCCN3CCOCC3)nc(-c3ccc4c(c3)OCO4)nc2c1`, the Potency was over 20 µM.
With `CN(C)c1ncc2nc(CCc3ccccc3)c(=O)n(-c3ccccc3)c2n1`, the Potency is over 20 µM.
Take `c1ccc(CNc2ncncc2-c2cccnc2)cc1`: the Potency is over 20 µM.
`Cn1c(=O)c(CCc2ccccc2)nc2cnc(OCc3ccccc3)nc21`: the Potency was over 20 µM.
With `Cc1cnc(CNc2nc(-c3ccc4c(c3)OCO4)nc3ccccc23)cn1` the figure was over 20 µM.
As to `Cn1cc(-c2nc3cnc(N4CCOCC4)nc3n(CCC#N)c2=O)c2ccccc21`, the Potency is over 4 µM.
As to `COCCn1c(=O)c(-c2cccc(C#N)c2)nc2cnc(Oc3ccc(OC)cc3)nc21`, the Potency is over 20 µM.
As to `CCNc1ncc2nc(CCc3ccccc3)c(=O)n(C3CC3)c2n1`, the Potency was over 20 µM.
With `COCCn1c(=O)c(-c2ccccc2)nc2cnc(N3CCN(C)CC3)nc21` the figure was over 20 µM; with `Cc1cnc(CNc2ncncc2-c2ccccc2C)cn1`, over 20 µM; with `CC(=O)NCCNc1nc(-c2ccc3c(c2)OCO3)nc2ccccc12`, over 20 µM.
`Cn1c(=O)c(CCc2ccccc2)nc2cnc(Nc3ccccc3)nc21`: the Potency is over 20 µM.
Regarding `COc1ccc(CNc2cc(-c3ccoc3)ncn2)c(OC)c1`, the Potency is over 20 µM.
As to `CN(C)Cc1ccccc1-c1nc(NCc2ccccc2)c2ccccc2n1`, the Potency is over 20 µM.
As for `Cc1nc2cnc(N(C)C)nc2n(CCc2ccccc2)c1=O`, the Potency was over 20 µM.
In the case of `O=C(c1cnccn1)N1CCC[C@@]2(CCN(c3ccncc3)C2)C1`, the Potency is over 20 µM.
As for `COc1ncc2nc(-c3ccc(Cl)cc3)c(=O)n(C[C@H]3CCCO3)c2n1`, the Potency was over 20 µM.
To `CC(=O)N1CCC2(CC1)CCN(C(=O)Nc1cccc(C#N)c1)CC2` belongs over 20 µM; to `COc1ccccc1CCn1c(=O)c(-c2ccc(F)c(F)c2)nc2cncnc21`, over 20 µM; to `COc1ncc2nc(-c3ccc(F)cc3)c(=O)n(CCC#N)c2n1`, over 20 µM.
With `N#CCCn1c(=O)c(-c2cccc(C#N)c2)nc2cnc(Oc3cccc(Cl)c3)nc21`, the Potency was over 20 µM.
Turning to `COc1ccc2[nH]cc(CCNc3ncncc3-c3cccnc3)c2c1`, the Potency is over 20 µM.
Turning to `CC(=O)NCCNc1ncnc2ccc(-c3ccoc3)cc12`, the Potency was over 20 µM.
As for `Cn1cccc1C(=O)N1CCC2(CCCN(Cc3ccccc3)C2)CC1`, the Potency was over 20 µM.
As for `N#Cc1ccc(CN2CCCC3(CCN(C(=O)c4cccc(F)c4)CC3)C2)cc1`, the Potency was over 20 µM.
Regarding `Cc1cccc(CNc2ccnc(-c3cccc(NS(C)(=O)=O)c3)n2)c1`, the Potency is over 20 µM.
In the case of `COc1ncc2nc(-c3cccs3)c(=O)n(Cc3cccs3)c2n1`, the Potency was over 20 µM.
On to `CN1CCN(c2ncc3ncc(=O)n(-c4ccccc4)c3n2)CC1`, for which the Potency was over 20 µM.
Regarding `CN1CCN(c2ncc3ncc(=O)n(Cc4cccs4)c3n2)CC1`, the Potency is over 20 µM.
Take `COc1ccc(-c2nc3cnc(N4CCN(C)CC4)nc3n(Cc3cccc(OC)c3)c2=O)cc1`: the Potency is over 20 µM.
Consider `CCNc1ncc2nc(CCc3ccccc3)c(=O)n(C[C@H]3CCCO3)c2n1`, for which the Potency is over 20 µM.
For `COc1ccc(C(=O)N2CCC3(CCCN(Cc4ccccc4)C3)CC2)cc1`, the Potency was over 20 µM.
With `COc1ccc(-c2nc3cnc(N4CCNCC4)nc3n(-c3ccccc3)c2=O)cc1` the figure was over 20 µM.
`CC(C)CN1CC2(CCN(C(=O)c3cnccn3)CC2)C1`: the Potency is over 20 µM.
As for `Cc1nc2cnc(N(C)C)nc2n(Cc2cccs2)c1=O`, the Potency is over 20 µM.
Consider `CN(C)c1ncc2nc(-c3ccc(Cl)cc3)c(=O)n(C3CC3)c2n1`, for which the Potency was over 20 µM.
For the compound `c1cncc(CNc2ncnc3ccc(-c4ccoc4)cc23)c1`, the Potency was over 20 µM.
For the compound `N#Cc1ccc(CN2CC3(CCN(C(=O)c4cc(C(F)(F)F)cc(C(F)(F)F)c4)CC3)C2)cc1`, the Potency was over 20 µM.
As for `COc1ccc2[nH]cc(CCNc3nc(-c4ccc(N(C)C)cc4)nc4ccccc34)c2c1`, the Potency is over 20 µM.
In the case of `CN1CCN(c2nc(-c3ccc(N(C)C)cc3)nc3ccccc23)CC1`, the Potency is over 20 µM.
With `O=c1c(-c2ccc(F)cc2)nc2cncnc2n1-c1ccccc1` the figure was over 20 µM.
As to `Cn1cccc1C(=O)N1CCC[C@@]2(CCN(c3ncccn3)C2)C1`, the Potency is over 20 µM.
For `COc1ccc(Oc2ncc3nc(-c4ccc(F)cc4)c(=O)n(Cc4cccs4)c3n2)cc1`, the Potency is over 20 µM.
In the case of `COc1cccc(Nc2ncc3nc(-c4cccs4)c(=O)n(CCC#N)c3n2)c1`, the Potency was over 20 µM.
With `COc1ccc(NC(=O)N2CC[C@@]3(CCCN(C(=O)c4cccn4C)C3)C2)cc1` the figure was over 20 µM; with `CCNc1ncc2nc(-c3ccccc3)c(=O)n(Cc3cccs3)c2n1`, over 20 µM; with `CCNc1ncc2nc(-c3ccccc3)c(=O)n(CCc3ccccc3)c2n1`, over 4 µM.
Regarding `CN(C)c1ccc(-c2cc(N(C)Cc3ccco3)ncn2)cc1`, the Potency is over 20 µM.
As for `CNc1nc(-c2cccnc2)nc2ccccc12`, the Potency was over 20 µM.
With `COc1cccc(Cn2c(=O)c(-c3ccc(F)cc3)nc3cnc(N(C)C)nc32)c1` the figure was over 20 µM; with `COc1cccc(Cn2c(=O)c(-c3ccccc3)nc3cnc(OC)nc32)c1`, over 20 µM.
As for `COC(=O)N1CCC2(CCCN(Cc3cc(C(F)(F)F)cc(C(F)(F)F)c3)C2)CC1`, the Potency is over 20 µM.
With `Cn1c(=O)cnc2cnc(Oc3ccccc3)nc21` the figure was over 20 µM.
For `O=c1c(-c2cccs2)nc2cnc(N3CCOCC3)nc2n1Cc1ccc(F)cc1`, the Potency was over 20 µM.
On to `Clc1ccccc1-c1nc(Nc2ccncc2)c2ccccc2n1`, for which the Potency was over 20 µM.
On to `O=c1cnc2cnc(OCc3ccccc3)nc2n1CCc1ccccc1`, for which the Potency was over 20 µM.
Consider `CN1CCN(c2ncnc3ccc(-c4cccc(C#N)c4)cc23)CC1`, for which the Potency was over 20 µM.
With `COCC(=O)N1CCC[C@@]2(CCN(Cc3ccccc3OC)C2)C1`, the Potency is over 20 µM.
Regarding `Cn1c(=O)c(-c2ccccc2)nc2cnc(OCc3ccccc3)nc21`, the Potency was over 20 µM.
Consider `CCNc1ncc2nc(-c3ccc(Cl)cc3)c(=O)n(Cc3ccc(F)cc3)c2n1`, for which the Potency was 14 µM.
Regarding `COCCn1c(=O)c(-c2cccs2)nc2cnc(N3CCN(C)CC3)nc21`, the Potency is over 20 µM.
On to `N#Cc1ccccc1-c1ccc2ncnc(NC3CC3)c2c1`, for which the Potency was over 20 µM.
In the case of `COc1ccc(C(=O)N2CCC3(CCN(Cc4ccncc4)CC3)CC2)cc1`, the Potency is over 20 µM.
Turning to `Cc1noc(C)c1C(=O)N1CCC2(CCN(Cc3ccc(C#N)cc3)CC2)CC1`, the Potency is over 20 µM.
For `CCNc1ncc2nc(-c3ccc(OC)cc3)c(=O)n(Cc3cccs3)c2n1`, the Potency is over 20 µM.
Take `COc1cccc(-c2ccc3ncnc(NCCc4c[nH]c5ccc(OC)cc45)c3c2)c1`: the Potency was over 20 µM.
In the case of `CS(=O)(=O)N1CCC2(CCN(c3ccncc3)CC2)CC1`, the Potency was over 20 µM.
With `O=C(c1csnn1)N1CCC2(CC1)CCN(c1ccncc1)CC2` the figure was over 20 µM; with `O=c1cnc2cnc(N3CCOCC3)nc2n1Cc1cccs1`, over 20 µM; with `COc1ccccc1-c1cncnc1N1CCN(C)CC1`, over 20 µM.
With `CN1CCCC2(CCN(C(=O)c3cccc(F)c3)CC2)C1`, the Potency is over 20 µM.
As for `COCC(=O)N1CCC2(CC1)CN(C(=O)Nc1ccccc1)C2`, the Potency is over 20 µM.
Regarding `CS(=O)(=O)Nc1cccc(-c2nc(Nc3ccc(F)cc3)c3ccccc3n2)c1`, the Potency was over 20 µM.
For the compound `COc1cccc(Cn2c(=O)c(-c3cccc(C#N)c3)nc3cnc(N4CCN(C)CC4)nc32)c1`, the Potency was over 20 µM.
In the case of `COc1ncc2nc(-c3cc(F)cc(F)c3)c(=O)n(CCc3ccccc3)c2n1`, the Potency was over 20 µM.
Turning to `O=S(=O)(c1ccccc1)N1CCC[C@@]2(CCN(c3ncccn3)C2)C1`, the Potency is over 20 µM.
As to `O=C(c1cccc(F)c1)N1CCC2(CC1)CCN(C(c1ccccc1)c1ccccc1)CC2`, the Potency was over 20 µM.
On to `COCCn1c(=O)c(-c2cc(F)cc(F)c2)nc2cnc(Nc3cccc(OC)c3)nc21`, for which the Potency was 3.99 µM (active).
As for `CN1CC[C@@]2(CCCN(C(=O)c3cccn3C)C2)C1`, the Potency was over 20 µM.
Turning to `O=c1cnc2cnc(Nc3ccccc3)nc2n1Cc1cccs1`, the Potency is over 20 µM.
As for `Cc1cccc(CNc2ncncc2-c2cccc(C#N)c2)c1`, the Potency is over 20 µM.
Consider `CN(C)c1ncc2nc(CCc3ccccc3)c(=O)n(Cc3cccs3)c2n1`, for which the Potency was over 20 µM.
For `Cn1cccc1C(=O)N1CCC2(CC1)CCN(C(c1ccccc1)c1ccccc1)CC2`, the Potency is over 20 µM.
With `COc1ccc(CNc2ccnc(-c3ccccc3OC)n2)c(OC)c1`, the Potency was over 20 µM.
To `CN(C)c1nc(-c2cccc(C#N)c2)nc2ccccc12` belongs over 20 µM.
With `COCC(=O)N1CCC[C@@]2(CCN(C(c3ccccc3)c3ccccc3)C2)C1` the figure was over 20 µM.
For the compound `Cc1noc(C)c1C(=O)N1CCC[C@@]2(CCN(C(=O)Nc3cccc(C#N)c3)C2)C1`, the Potency is over 20 µM.
As for `O=C(Nc1cccc(F)c1)N1CC2(CCN(C(=O)c3cnccn3)CC2)C1`, the Potency was over 20 µM.
With `FC(F)(F)c1ccccc1-c1cc(NCc2cccnc2)ncn1`, the Potency was over 20 µM.
With `O=C(c1cccc(F)c1)N1CCC2(CC1)CN(c1ccccc1)C2`, the Potency is over 20 µM.
Consider `COCCNc1ccnc(-c2cccc(NS(C)(=O)=O)c2)n1`, for which the Potency was over 20 µM.
In the case of `COc1ccc(-n2c(=O)cnc3cnc(N(C)C)nc32)cc1`, the Potency was over 20 µM.
`COc1ccc(CNc2ccnc(-c3ccccc3Cl)n2)c(OC)c1`: the Potency is over 20 µM.
In the case of `FC(F)(F)c1cc(CN2CCC3(CCNCC3)CC2)cc(C(F)(F)F)c1`, the Potency is over 20 µM.
Turning to `CN(C)c1ncc2nc(-c3ccc(F)cc3)c(=O)n(CCc3ccccc3)c2n1`, the Potency is over 20 µM.
With `Cc1cccc(CNc2ncncc2-c2cccnc2)c1` the figure was over 20 µM; with `COc1ccc(Oc2ncc3ncc(=O)n(C4CC4)c3n2)cc1`, over 20 µM.
With `COc1cccc(-c2nccc(N(C)Cc3ccco3)n2)c1` the figure was over 20 µM.
As to `c1cn(-c2ncnc3ccc(-c4ccoc4)cc23)cn1`, the Potency is over 20 µM.
